Results published in PubChem BioAssay (NCATS).
Several values for one entry are separate records, joined by “and”; a condition that tells them apart may be missing. Equal values may be shown once. Records with an inconclusive call do not appear. Where a structure was tested more than once in an assay, its records may differ in their call. Activity calls are given as the source filed them. Unless noted, calls follow the shape of the dose curve; as a rule, active = well fitted curve in either direction with a large enough effect (not every such curve was filed as active); inconclusive = small, poorly fitted or top-dose-only effect, or another doubt; inactive = flat fitted curve, though single readings scatter.

Key:
[1] = AP1 Signaling Pathway (AID 357); details: ME-180 (cervical carcinoma) AP-1-bla reporter, EGF-induced, beta-lactamase ratio, 5 h; also: % is scaled to controls: 0 for no effect and ±100 for the full control effect
Outline: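 AP-1-bla ME-180 cells with beta-lactamase reporter under AP-1 response element, stimulated with EC50 EGF; compounds titrated, 5 hours at 37 degrees Celsius. CCF4 read at 460/530 nm ratio; positive and negative modulators judged by AC50.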

[2] = Cell Viability - BJ (AID 421; calls by dose curve;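 also: potency is read from the fitted curve at half-maximal effect; cells exposed to compound for 40 hours at 37 °C before readout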); details: BJ fibroblast viability, qHTS
Outline: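 Luminescent ATP signal (CellTiter-Glo, 20 min at room temperature) served as the read-out of viable BJ cells after 40 hours of compound treatment. Responses were scaled between DMSO and 100 uM tamoxifen, and AC50 values were obtained by Hill modeling.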

[3] = Cell Viability - Jurkat (AID 426;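 active = dose-dependent loss of cell ATP signal giving a full or clear fitted curve, ranked by lower potency value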;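 also: potency is read from the fitted curve at half-maximal effect; cells exposed to compound for 40 hours at 37 °C before ATP read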); details: qHTS
Outline: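 qHTS, 1536-well; Jurkat E6-1, 5000 cells/well, complete medium; cpd 40 hr, 37 °C; CellTiter-Glo 20 min RT; luminescence. AC50 by Hill fit.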

[4] = Cell Viability - Hek293 (AID 427;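 active = compounds whose dose-response curve shows a full or clear partial loss of cell viability, called from curve shape rather than a numeric limit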;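 also: potency is read from the fitted curve at half-maximal effect; cells exposed to compound for 40 hours at 37 °C before reading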); details: qHTS
Outline: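 Luminescent ATP read-out (CellTiter-Glo, 20 min RT) after 40 hr compound exposure at 37 °C in complete medium. Signal normalized to DMSO (basal) and 100 uM tamoxifen (100% inhibition); concentration-response fitted with the standard Hill equation to give AC50.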

[5] = Cell Viability - HepG2 (AID 433; calls by dose curve;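 also: potency is read from the fitted curve at half-maximal effect; potency for ATP loss meaning cytotoxicity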); details: qHTS
Outline: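 HepG2 hepatocellular carcinoma cells (1500/well) were treated with compounds for 40 h at 37 °C in complete medium; intracellular ATP was read by CellTiter-Glo luminescence. Data were normalized to DMSO and 100 uM tamoxifen, and AC50 came from Hill fits.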

[6] = Cell Viability - MRC5 (AID 434; calls by dose curve;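 also: potency is read from the fitted curve at half-maximal effect; potency reflects cytotoxicity seen as loss of intracellular ATP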); details: MRC5 lung fibroblast viability, qHTS
Outline: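 qHTS cytotoxicity in human lung fibroblast MRC5 cells; 40 hr treatment, 37 °C; cellular ATP by luciferase luminescence; DMSO = 0%, 100 uM tamoxifen = 100% inhibition; Hill-fit AC50.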

[7] = Cell Viability - SK-N-SH (AID 435; calls by dose curve;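 also: potency is read from the fitted curve at half-maximal effect; compound exposure lasted 40 h at 37 °C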); details: SK-N-SH neuroblastoma cell viability qHTS
Outline: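 SK-N-SH human neuroblastoma cells (1500/well) were exposed to compounds in complete medium for 40 h at 37 °C, and intracellular ATP was then measured by CellTiter-Glo luminescence. AC50 was taken from Hill fits, normalized to DMSO and 100 uM tamoxifen.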

[8] = NFAT Signaling Pathway (AID 444); details: Jurkat NFAT-bla M1, carbachol, beta-lactamase ratio, 5 h; at 38 µM (top of the series) unless noted;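 also: carbachol stimulus at about its EC50 of 1 µM final; % is scaled to controls: 0 for no effect and ±100 for the full control effect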
Outline: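 Read-out: CCF4 FRET ratio (460 nm/530 nm) after 1 h RT dye loading, used for %activity and AC50 from titration series. Cells: Jurkat NFAT-β-lactamase/M1 line, treated with compound plus 1 uM carbachol for 5 h, 37 °C.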

[9] = target: Cytochrome P450 1A2 (Homo sapiens) (UniProt P05177); assay: p450-cyp1a2 (AID 410; calls by dose curve; also: potency is read from the fitted curve at half-maximal effect;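 as to activity change, negative = inhibition: -100% = full effect of reference inhibitor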); details: recombinant CYP1A2, luciferin-ME demethylation, luminescence; series mostly up to 57 µM
Outline: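 Luminescent readout of luciferin formed from Luciferin-ME by human CYP1A2; data normalized against complete inhibition by 57 uM furafylline. Enzyme 20nM, substrate 100uM at Km, 100mM KPO4 buffer, 60 min reaction at room temperature.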

Sequence of Cytochrome P450 1A2 (Homo sapiens) (P05177 whole entry, looked up): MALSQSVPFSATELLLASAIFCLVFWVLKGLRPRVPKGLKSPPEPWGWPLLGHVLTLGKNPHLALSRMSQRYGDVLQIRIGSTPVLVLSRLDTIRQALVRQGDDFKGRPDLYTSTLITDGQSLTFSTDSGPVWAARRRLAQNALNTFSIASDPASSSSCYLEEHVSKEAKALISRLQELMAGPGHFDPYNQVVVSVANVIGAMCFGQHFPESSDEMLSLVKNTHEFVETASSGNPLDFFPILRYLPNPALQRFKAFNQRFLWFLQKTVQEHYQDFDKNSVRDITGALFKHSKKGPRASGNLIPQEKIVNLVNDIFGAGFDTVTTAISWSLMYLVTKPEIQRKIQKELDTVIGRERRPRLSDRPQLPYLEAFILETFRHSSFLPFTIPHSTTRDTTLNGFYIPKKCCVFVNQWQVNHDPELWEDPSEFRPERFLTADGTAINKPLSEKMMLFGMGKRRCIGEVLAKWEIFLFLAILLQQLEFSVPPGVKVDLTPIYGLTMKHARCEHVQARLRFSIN

SMILES: CC1(C)S[C@@H]2[C@H](NC(=O)[C@H](N)c3ccccc3)C(=O)N2[C@H]1C(=O)O
- activity change, negative = inhibition ([1]; at 17.2 µM (top of the series)): 6.1% (inactive)
- Potency [2]: > 92 µM (inactive)
- Potency [3]: > 92 µM (inactive)
- Potency [4]: > 92 µM (inactive)
- Potency [5]: > 92 µM (inactive)
- Potency [6]: > 92 µM (inactive)
- Potency [7]: > 92 µM (inactive)
- activity change, negative = inhibition [8]: 3.92% [at 17.2 µM] (inactive)

SMILES: O=C(O)c1cc(=O)c2c(Cl)cc(Cl)cc2[nH]1
- activity change, negative = inhibition ([1]; at 38 µM (top of the series)): -8.48% (inactive)
- Potency [9]: inactive
- activity change, negative = inhibition [8]: 0.544% (inactive)

SMILES: O=C(Nc1cccc(C(=O)Nc2ccc(S(=O)(=O)O)c3cc(S(=O)(=O)O)cc(S(=O)(=O)O)c23)c1)Nc1cccc(C(=O)Nc2ccc(S(=O)(=O)O)c3cc(S(=O)(=O)O)cc(S(=O)(=O)O)c23)c1
- activity change, negative = inhibition ([1]; at 38 µM (top of the series)): -2.72% (inactive)
- Potency [9]: inactive
- activity change, negative = inhibition [8]: 4.75% (inactive)

SMILES: Cc1cc(NC(=O)Nc2ccc3c(ccn3C)c2)sn1
- activity change, negative = inhibition ([1]; at 38 µM (top of the series)): -21.3% (inactive)
- Potency [9]: 10 µM (active) and 5.01 µM (active)
- activity change, negative = inhibition [8]: 10.3% (inactive)

SMILES: CN(C)c1nc(N)c(C(=O)N=C(N)N)nc1Cl
- activity change, negative = inhibition ([1]; at 38 µM (top of the series)): 10.7% (inactive)
- Potency [9]: 1 µM (active)
- activity change, negative = inhibition [8]: -15.7% (inactive)

SMILES: C=C[C@H]1CN2CC[C@@H]1C[C@@H]2[C@@H](O)c1ccnc2ccc(OC)cc12
- activity change, negative = inhibition ([1]; at 38 µM (top of the series)): 0.0731% (inactive) and 9.28% (inactive)
- Potency [9]: inactive
- activity change, negative = inhibition [8]: -6.92% (inactive) and -0.71% (inactive)

SMILES: Cc1c(Nc2ncccc2C(=O)O)cccc1C(F)(F)F
- activity change, negative = inhibition ([1]; at 17.2 µM (top of the series)): -17.9% (inactive)
- Potency [9]: 12.6 µM (active)
- activity change, negative = inhibition [8]: -13.1% [at 17.2 µM] (inactive)

SMILES: CC(C)(C=O)Cc1cc(C(C)(C)C)c(O)c(C(C)(C)C)c1
- activity change, negative = inhibition ([1]; at 38 µM (top of the series)): 5.89% (inactive)
- Potency [9]: 25.1 µM (active)
- activity change, negative = inhibition [8]: -17.5% (inactive)

SMILES: NO
- activity change, negative = inhibition ([1]; at 38 µM (top of the series)): 6.61% (inactive)
- Potency [9]: inactive
- activity change, negative = inhibition [8]: -5.23% (inactive)

SMILES: N#C/C(=C\c1ccc(O)c(O)c1)C(=O)NCc1ccccc1
- activity change, negative = inhibition ([1]; at 38 µM (top of the series)): -8.08% (inactive)
- Potency [9]: 12.6 µM (active) and 7.94 µM (active)
- activity change, negative = inhibition [8]: -14.7% (inactive)

SMILES: CN(C)C(N)=NCCC[C@H](N)C(=O)O
- activity change, negative = inhibition ([1]; at 38 µM (top of the series)): 3.1% (inactive)
- Potency [9]: inactive
- activity change, negative = inhibition [8]: -0.969% (inactive)

SMILES: NCCCCCCCCCCN
- activity change, negative = inhibition ([1]; at 38 µM (top of the series)): 4.16% (inactive)
- Potency [9]: inactive
- activity change, negative = inhibition [8]: 0.00398% (inactive)

SMILES: c1ccc(-c2ccccn2)nc1
- activity change, negative = inhibition ([1]; at 38 µM (top of the series)): 11.7% (inactive)
- Potency [9]: 25.1 µM (active)
- activity change, negative = inhibition [8]: -2.98% (inactive)

SMILES: Nc1ccc(C(=O)O)c(O)c1
- activity change, negative = inhibition ([1]; at 17.2 µM (top of the series)): 2.89% (inactive) and -3.6% (inactive)
- activity change, negative = inhibition [8]: 10.1% [at 17.2 µM] (inactive) and -5.83% [at 17.2 µM] (inactive)

SMILES: COc1cc2c(CCNC(C)=O)c[nH]c2cc1Cl
- activity change, negative = inhibition ([1]; at 38 µM (top of the series)): -0.206% (inactive)
- Potency [9]: 1 µM (active) and 126 nM (active)
- activity change, negative = inhibition [8]: -9.13% (inactive)

SMILES: O=C1NC(O)=NC1(c1ccccc1)c1ccccc1
- activity change, negative = inhibition ([1]; at 38 µM (top of the series)): 1.51% (inactive)
- Potency [9]: inactive
- activity change, negative = inhibition [8]: -13.5% (inactive)

SMILES: CCCCN1CCC(n2c(=O)[nH]c3ccccc32)CC1
- activity change, negative = inhibition ([1]; at 38 µM (top of the series)): -4.94% (inactive)
- Potency [9]: inactive
- activity change, negative = inhibition [8]: 4.7% (inactive)

SMILES: OC[C@H]1O[C@@H](n2cnc3c(Nc4ccccc4)ncnc32)[C@H](O)[C@@H]1O
- activity change, negative = inhibition ([1]; at 17.2 µM (top of the series)): 0.891% (inactive)
- activity change, negative = inhibition [8]: 4.47% [at 17.2 µM] (inactive)

SMILES: OC[C@H]1O[C@@H](n2cnc3c(NC4CCCC4)ncnc32)[C@H](O)[C@@H]1O
- activity change, negative = inhibition ([1]; at 17.2 µM (top of the series)): 4.32% (inactive)
- activity change, negative = inhibition [8]: 7.15% [at 17.2 µM] (inactive)

SMILES: CC(=O)SCC[N+](C)(C)C
- activity change, negative = inhibition ([1]; at 38 µM (top of the series)): 9.91% (inactive)
- Potency [9]: inactive
- activity change, negative = inhibition [8]: 9.71% (inactive)

SMILES: NCCNC(=O)c1ncsc1-c1cccc(F)c1
- activity change, negative = inhibition ([1]; at 38 µM (top of the series)): 0.181% (inactive)
- Potency [9]: 10 µM (active)
- activity change, negative = inhibition [8]: -3.73% (inactive)

SMILES: CCCn1c(=O)c2[nH]c(-c3ccc(OCC(=O)NCCN)cc3)nc2n(CCC)c1=O
- activity change, negative = inhibition ([1]; at 38 µM (top of the series)): 6.39% (inactive)
- Potency [9]: inactive
- activity change, negative = inhibition [8]: -8.17% (inactive)

SMILES: NCCCCC(=O)O
- activity change, negative = inhibition ([1]; at 38 µM (top of the series)): -6.31% (inactive)
- Potency [9]: inactive
- activity change, negative = inhibition [8]: -1.14% (inactive)

SMILES: Nc1cc(-c2ccncc2)c[nH]c1=O
- activity change, negative = inhibition ([1]; at 17.2 µM (top of the series)): -9.46% (inactive)
- Potency [9]: 15.8 µM (active)
- activity change, negative = inhibition [8]: -1.83% [at 17.2 µM] (inactive)

SMILES: Cc1ccc(C(=O)c2ccc(CC(=O)O)n2C)cc1
- activity change, negative = inhibition ([1]; at 17.2 µM (top of the series)): 6.83% (inactive)
- Potency [9]: inactive
- activity change, negative = inhibition [8]: -1.3% [at 17.2 µM] (inactive)

SMILES: N#C/C(=C\c1ccc(O)c(O)c1)C(=O)c1ccc(O)c(O)c1
- activity change, negative = inhibition ([1]; at 38 µM (top of the series)): -8.79% (inactive)
- Potency [9]: 31.6 µM (active)
- activity change, negative = inhibition [8]: -9.14% (inactive)

SMILES: CN1CCc2cc(NC(=O)Nc3cccnc3)ccc21
- activity change, negative = inhibition ([1]; at 38 µM (top of the series)): -1.43% (inactive)
- Potency [9]: 0.0794 µM (active)
- activity change, negative = inhibition [8]: 4.73% (inactive)

SMILES: COC(=O)c1c(C)[nH]c(C)c1C(=O)c1ccccc1Cc1ccccc1
- activity change, negative = inhibition ([1]; at 38 µM (top of the series)): -27.5% (inactive)
- Potency [9]: 1.26 µM (active) and 251 nM (active)
- activity change, negative = inhibition [8]: 4.44% (inactive)

SMILES: C[N+]1(C)CCC(OC(=O)C(c2ccccc2)c2ccccc2)CC1
- activity change, negative = inhibition ([1]; at 38 µM (top of the series)): 10.3% (inactive)
- Potency [9]: 10 µM (active) and inactive
- activity change, negative = inhibition [8]: -75% (active)

SMILES: COc1cc(/C=C/C(=O)CC(=O)/C=C/c2ccc(O)c(OC)c2)ccc1O
- activity change, negative = inhibition ([1]; at 17.2 µM (top of the series)): 22.5% (inactive)
- Potency [3]: 28.2 µM (active)
- Potency [4]: 42.7 µM (active)
- Potency [5]: > 92 µM (inactive)
- Potency [6]: 45.2 µM (active)
- Potency [7]: 22.9 µM (active)

SMILES: O=C(O)c1cc([N+](=O)[O-])ccc1NCCCc1ccccc1
- activity change, negative = inhibition ([1]; at 38 µM (top of the series)): -8.1% (inactive)
- Potency [9]: 31.6 µM (active)
- activity change, negative = inhibition [8]: 5.3% (inactive)
